From PubChem BioAssay
Mtb UGM inh: M. tuberculosis UGM enzyme inhibitors, primary screen, biochemical, fluorescence polarization, single point | UDP-galactopyranose mutase (Mycobacterium tuberculosis (strain ATCC 25618 / H37Rv)), … | purified UGM, fluorescence polarization probe displacement | inhibition, % at 10 µM | hit rate 0.06% among 320,000; in the data active means inhibition above about 10%, passing the limit was not always enough
RecA splice inh: Mtb RecA intein splicing inhibitors, primary screen, biochemical, fluorescence, HTS. cell-free RecA intein splicing. inhibition, % (concentration not given with the values). hit rate 0.75% among 290,000. AID 2221, 2009; in the data active means inhibition above about 30%
Mtb bLac sens: beta-lactam sensitization of Mtb H37Rv, H37Rv. inhibition, % at 25 µM. AID 434955, 2010. hit rate 0.27% among 330,000. M. tuberculosis H37Rv growth with meropenem, percent inhibition; call rule not given here;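 further: growth measured after seven days incubation then overnight dye step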
PriA SSB inh: inhibitors of Klebsiella pneumoniae PriA binding to SSB C-terminal tail, primary screen, biochemical, AlphaScreen; PriA–SSB C-terminal tail interaction (Klebsiella pneumoniae); AlphaScreen SSBct-PriA binding, biotinylated peptide; inhibition, % at 33 µM; hit rate 0.6% among 430,000; in the data active means inhibition mostly above about 37%, no sharp cut-off; inactive means mostly below about 20%
Rv3671c protease: Rv3671c serine protease inhibitors, primary screen, biochemical, fluorescence polarization, M. tuberculosis H37Rv | P9WHR9 | inhibition, % at 5.96 µM | hit rate 0.048% among 320,000 | AID 2606, 2010; in the data active means inhibition above about 38%;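 further: extracellular domain of Rv3671c used as enzyme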
Target sequence (P9WHR9 whole entry, looked up, the tested form may be a part): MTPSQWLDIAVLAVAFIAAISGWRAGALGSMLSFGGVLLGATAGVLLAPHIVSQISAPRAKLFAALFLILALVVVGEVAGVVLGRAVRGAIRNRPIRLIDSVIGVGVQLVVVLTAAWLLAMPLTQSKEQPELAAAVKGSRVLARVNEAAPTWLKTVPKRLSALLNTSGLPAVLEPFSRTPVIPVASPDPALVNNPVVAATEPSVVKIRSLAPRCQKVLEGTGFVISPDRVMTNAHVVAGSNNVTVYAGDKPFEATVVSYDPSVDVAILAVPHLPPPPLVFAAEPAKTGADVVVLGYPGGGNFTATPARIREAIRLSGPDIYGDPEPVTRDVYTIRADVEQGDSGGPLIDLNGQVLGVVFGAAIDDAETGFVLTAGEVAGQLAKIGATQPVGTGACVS
Hits are given with their value; . = inactive; / = not tested or not shown; ! = a repeat was not active. In the library only some 1.1% were active in any assay of this set; here they are far more common.

SMILES	Mtb UGM inh	RecA splice inh	Mtb bLac sens	PriA SSB inh	Rv3671c protease
COc1cnc(-c2ccccn2)nc1Oc1ccc(F)cc1	/	/	/	109	/
COc1ccc(NC(=O)c2cccc(N3C(=O)C4C5C=CC(C5)C4C3=O)c2)cc1Cl (stereo unspecified)	.	94	.	.	.
O=C1C[C@H](c2ccc(O)cc2)CN1	/	/	/	.	/
O=C(CSc1nccn1-c1ccccc1)N1CCCc2ccccc21	/	/	/	71.7	/
COc1ccc(N2C(=O)C(Cl)=C(N3CCCC(C)C3)C2=O)cc1 (stereo unspecified)	.	.	.	.	.
CN(C)C(=S)Nc1ccc2nc(-c3ccccn3)c(-c3ccccn3)nc2c1	/	/	/	.	/
CCC(C)C1C(C#N)=C(N)Oc2n[nH]c(C)c21 (stereo unspecified)	.	.	.	.	.
COc1cc(/C=C(\C#N)C(=O)Nc2ccc3c(c2)OCCO3)ccc1O	.	32	.	.	.
O=c1cc(-c2c(F)c(F)c(F)c(F)c2F)oc2ccccc12	.	.	.	.	.
COc1cc(OC)cc(C(=O)Nc2ccc(OC)c(N3CCCCC3=O)c2)c1	/	/	/	.	/
CSc1nc(N)c2c(n1)OC(N)=C(C#N)C2c1cccnc1 (stereo unspecified)	.	.	.	.	.
N#CC1=C(N)Oc2c(c(=O)oc3ccccc23)C1c1ccncc1 (stereo unspecified)	.	/	.	.	.
Cc1cc(C)c(C2C(C#N)=C(N)Oc3n[nH]c(C)c32)cc1CN1CCCC1 (stereo unspecified)	.	.	.	.	.
O=C(Nc1ccc2sccc2c1)c1ccc([N+](=O)[O-])s1	/	/	/	46	/
COc1cc(C2(c3ccc(O)c(OC)c3)C(=O)Nc3c(C)cc(Br)cc32)ccc1O	.	42.3	.	.	.
CC(C(=O)Nc1nc(-c2ccccn2)cs1)N1NC2=CCCC2=CC1=O (stereo unspecified)	/	/	/	95	/
Cc1nn(-c2ccccc2)c(Cl)c1C(=O)NCC1CCCO1 (stereo unspecified)	14	/	.	.	.
COC(=O)c1ccc(CSc2ccc(NC(=O)c3cccs3)nn2)o1	/	/	/	.	/
CC(=NN=C(N)SC1CC(=O)N(c2ccc(Br)cc2)C1=O)c1cccs1 (stereo unspecified)	/	/	/	.	/
CCOc1ccc(NC(=S)Nc2ccc3nsnc3c2)cc1	.	.	.	.	.
COc1ccccc1-n1ncc2c(C)nnc(SCC(=O)NCc3ccccc3Cl)c21	/	/	/	89.0!	/
COc1cc(OC)cc(-c2nnc(Sc3ccc(C=O)cc3[N+](=O)[O-])o2)c1	.	51.8	.	/	.
O=C(Nc1nc(-c2ccccn2)cs1)c1ccncc1	/	/	/	157.0	/
COc1cc(OC)cc(-c2nnc(SCC(=O)N(C(C)C)C(C)C)o2)c1	.	.	.	.	.
COc1ccc(-c2nnc3ccc(OCCNC(=O)C4CCCC4)nn23)cc1	/	/	/	.	/
SMILES	Mtb UGM inh	RecA splice inh	Mtb bLac sens	PriA SSB inh	Rv3671c protease
CCCCCC(=O)N1CC2(CC(c3cccc(NC(=O)[C@@H]4CCC(=O)N4)c3)=NO2)C[C@@H]1C(N)=O (stereo partly specified)	.	.	.	.	.
Cc1ccc(S(=O)(=O)Nc2ccc(O)c3ncccc23)cc1	.	.	.	45.7!	.
O=S(=O)(CCSc1ccccn1)c1nc2ccccc2s1	.	40	.	.	.
c1ccc(-c2cnc(-c3ccccn3)nn2)cc1	.	.	.	69	.
Cc1ccc2nc(N/N=C\c3ccc([N+](=O)[O-])o3)nc(-c3ccccc3)c2c1	.	42.4	.	/	.
COc1ccc(-c2nnc(NC(=O)c3cc(-c4ccccc4)nc4ccccc34)o2)cc1	/	/	/	.	/
Cc1cccc(S(=O)(=O)Nc2ccc3c(c2)CC(=O)N3)c1	/	/	/	.	/
Brc1cc2cccnc2c2ncccc12	/	/	/	151	/
Cn1nnc2c(NCc3ccc(Cl)cc3)ncnc21	/	/	/	.	/
Nc1cc(O)c2ncccc2c1	/	/	/	140.0	/
Cn1nc2c(c1NC(=O)c1ccco1)CCC2	/	/	/	.	/
COc1ccc(S(=O)(=O)Nc2cccc3c2O[C@H](CN(C)C(=O)NC(C)C)[C@@H](C)CN([C@H](C)CO)C3=O)cc1	.	/	.	99	.
O=[N+]([O-])c1cnc2ccccc2c1	.	.	.	.	.
Cn1cnc([N+](=O)[O-])c1Sc1nnc(-c2cccnc2)n1C	.	39	.	.	/
O=[N+]([O-])c1ccc(C=NNc2ccc3ccccc3c2)o1	/	/	/	55.3	/
